Results filed as inconclusive are left out. Calls of active or inactive are those of the source. Unless noted, the call rests on the fitted dose curve.
Tests used:
[1] = Nuclear factor erythroid 2-related factor 2/antioxidant responsive element (Nrf2/ARE) small molecule agonists: qHTS cell viability counter screen in human keratinocytes (AID 1919968; active means well fitted curve in the direction sought with a large enough effect in the repeat runs; an effect the other way counts as inactive or inconclusive; further: nearly all actives have a fitted effect of over 55% in size; further: potency means the concentration at half of the fitted maximal effect)
Outline: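 Viability counter-screen: KeratinoSens reporter cells, DMSO-delivered compounds, 23 h at 37 C, CellTiter-Fluor fluorescence.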

[2] = Nuclear factor erythroid 2-related factor 2/antioxidant responsive element (Nrf2/ARE) small molecule agonists: luciferase reporter gene qHTS assay in human keratinocytes (AID 1919969); further: nearly all actives have a fitted effect of over 35% in size; further: potency means the concentration at half of the fitted maximal effect
[3] = molecular target: Gonadotropin-releasing hormone receptor (Homo sapiens) (UniProt P30968); experiment: Human gonadotropin-releasing hormone receptor (GnRHR) small molecule agonists, calcium flux assay in GnRHR-HEK293 cells (AID 1920063); further: nearly all actives have a fitted effect of over 35% in size
Outline: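 Tox21-format agonist screen using human GnRHR-expressing HEK293 cells and a fluorescent calcium dye; kinetic 3-min fluorescence reading after compound addition, 15-point concentration series run in triplicate.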

[4] = molecular target: KiSS-1 receptor (Homo sapiens) (UniProt Q969F8); experiment: Human kisspeptin (KISS1R) small molecule agonists, calcium flux assay in KISS1R-HEK293 cells (AID 1920064; active means well fitted curve in the direction sought with a large enough effect in the repeat runs; an effect the other way counts as inactive or inconclusive)
Outline: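 Intracellular calcium mobilization in KISS1R-HEK293 cells was recorded by fluorescence (Ex/Em 480/540) for 3 min following compound addition to cells pre-loaded 1 h with calcium dye.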

[5] = G protein-coupled receptor (GPCR) small molecule agonists, calcium flux assay: HEK293 wild type cell line counter screen (AID 1920065)
Outline: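 In this agonist-mode screen, ATP is the positive control and DMSO the vehicle. Cells grow 18 h before a 1 h dye incubation at 37 C; signal is taken at Ex/Em 480/540 over 3 min.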

[6] = p53 small molecule agonists, cell-based qHTS assay with human liver microsomes (AID 1963577)
Outline: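 Cells carrying a p53-responsive bla reporter were rested 5 h (37 C, 5% CO2) before compound transfer. Human liver microsomes plus NADPH, 0.5 mg/mL final apiece, supplied metabolism during the 16 h 37 C exposure.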

[7] = p53 small molecule agonists, cell-based qHTS assay with rat liver microsomes (AID 1963578)
Outline: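 Fluorescence from a beta-lactamase reporter under a p53 response element was measured after cells had been incubated 16 h at 37 C with test compound and rat liver microsomes plus NADPH (0.5 mg/mL final each).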

[8] = p53 small molecule agonists, cell-based qHTS assay with human liver microsomes: qHTS cell viability counter screen (AID 1963579); further: nearly all actives have a fitted effect of over 45% in size
Outline: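 Seed p53RE-bla cells at 4,000 per well; incubate 5 h at 37 C; add compound, human liver microsomes and NADPH; incubate 16 h at 37 C; add CellTiter-Glo; after 30 min at room temperature, read luminescence.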

[9] = p53 small molecule agonists, cell-based qHTS assay with rat liver microsomes: qHTS cell viability counter screen (AID 1963580); further: nearly all actives have a fitted effect of over 45% in size
Outline: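 p53RE-bla HCT-116 cells were exposed 16 h at 37 C to compounds with rat liver microsomes (0.5 mg/mL) and NADPH (0.5 mg/mL). Viability was measured in the same wells as ATP content by CellTiter-Glo luminescence.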

[10] = molecular target: 5-hydroxytryptamine receptor 2A (Homo sapiens) (UniProt P28223); experiment: 5-hydroxytryptamine receptor 2A (HTR2A) small molecule agonists, cell-based qHTS assay (AID 1963587); further: nearly all actives have a fitted effect of over 30% in size
Outline: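 CHO cells stably expressing human HTR2A, plated 18 h, loaded with calcium dye 1 h at 37 C. Agonist mode: compounds added and intracellular calcium fluorescence recorded kinetically for 2 min at 1 sec intervals.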

[11] = molecular target: Muscarinic acetylcholine receptor M1 (Homo sapiens) (UniProt P11229); experiment: Cholinergic receptor muscarinic 1 (CHRM1) small molecule agonists, cell-based qHTS assay (AID 1963589); further: nearly all actives have a fitted effect of over 35% in size
Outline: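 Stable CHRM1-CHO cells (human receptor) were incubated 18 h, dye-loaded for 1 h at 37 C and exposed to test compounds for agonist activity, with calcium-dependent fluorescence followed kinetically.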

[12] = molecular target: Beta-2 adrenergic receptor (Homo sapiens) (UniProt P07550); experiment: Adrenergic beta2 receptor (ADRB2) small molecule antagonists, cell-based qHTS assay (AID 1963592); further: nearly all actives have a fitted effect of over 50% in size; further: potency means the concentration at half of the fitted maximal effect; on activity change, negative = inhibition: series mostly up to about 92 µM
Outline: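 Cells (CHO, stable ADRB2 overexpression) incubated 18-20hr at 37C; compounds added from DMSO; agonist mix (1nM isoproterenol, 100uM IBMX, 25uM Ro-20-1724) added; 0.5hr RT; d2-cAMP and anti-cAMP-cryptate added; 1hr RT; 665/615 nm read.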

[13] = molecular target: D(2) dopamine receptor (Homo sapiens) (UniProt P14416); experiment: Dopamine D2 receptor (DRD2) small molecule agonists, cell-based qHTS assay (AID 1963594); further: nearly all actives have a fitted effect of over 35% in size
Outline: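 HEK293 cells stably expressing human DRD2, pre-treated with PDE inhibitor Ro20-1724 (0.1 mM final) and compound 10 min at room temperature, then stimulated with NKH477 (200nM […]) for 30 min. cAMP read by HTRF (665/620 nm).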

[14] = molecular target: D(2) dopamine receptor (Homo sapiens) (UniProt P14416); experiment: Dopamine D2 receptor (DRD2) small molecule antagonists, cell-based qHTS assay (AID 1963595; active means well fitted inhibition curve with a large enough effect in the signal ratio in the repeat runs, with a control signal flat; the % refers to the signal ratio; further: potency means the concentration at half of the fitted maximal effect)
Outline: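 Stable D2 receptor HEK293 line, 24 h after seeding. Compound preincubated 10 min, then quinpirole (12 nM) with forskolin analogue NKH477 (200 nM), 30 min, room temperature. Detection by time-resolved FRET of cAMP.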

[15] = p53 small molecule agonists, cell-based qHTS assay (AID 1963582; active means well fitted activation curve with a large enough effect in the signal ratio in the repeat runs, not every such curve was filed as active; the % refers to the signal ratio)
Outline: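 Agonist activity was scored from beta-lactamase FRET fluorescence in p53RE-bla cells treated 16 h at 37 C with compounds in DMSO, substrate incubation being 2 h at room temperature.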

[16] = molecular target: 5-hydroxytryptamine receptor 2A (Homo sapiens) (UniProt P28223); experiment: 5-hydroxytryptamine receptor 2A (HTR2A) small molecule antagonists, cell-based qHTS assay (AID 1963586); further: nearly all actives have a fitted effect of over 45% in size
Outline: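 Antagonist-mode intracellular calcium assay: DOI (4 nM) added after 5 min compound pre-incubation at room temperature to dye-loaded HTR2A-CHO cells. Fluorescence followed for 3 min, sampled every second.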

[17] = molecular target: Muscarinic acetylcholine receptor M1 (Homo sapiens) (UniProt P11229); experiment: Cholinergic receptor muscarinic 1 (CHRM1) small molecule antagonists, cell-based qHTS assay (AID 1963588); further: nearly all actives have a fitted effect of over 40% in size
Outline: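 CHRM1-CHO calcium-flux assay, antagonist mode. Cells were seeded 18 h, dye-loaded 1 h at 37 C and given compound for 5 min at RT, then acetylcholine was added at 50nM. FDSS fluorescence was read 3 min; 15 concentrations, three runs.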

[18] = cAMP Responsive Elements (CRE) small molecule agonists, cell-based qHTS assay (AID 1963590)
Outline: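 FRET-based beta-lactamase readout (LiveBLAzer B/G, 2 h RT) quantified CRE activation in HEK 293T CRE-bla cells after 3 h treatment with DMSO-dissolved compounds.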

[19] = cAMP Responsive Elements (CRE) small molecule antagonists, cell-based qHTS assay (AID 1963591; active means well fitted inhibition curve with a large enough effect in the signal ratio in the repeat runs, not every such curve was filed as active; the % refers to the signal ratio)
Outline: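 qHTS in CRE-bla HEK 293T cells: compound in DMSO, then 0.25 uM NKH477 (final), 3 h at 37 °C/5% CO2; beta-lactamase FRET read-out after 2 h substrate incubation.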

[20] = molecular target: Beta-2 adrenergic receptor (Homo sapiens) (UniProt P07550); experiment: Adrenergic beta2 receptor (ADRB2) small molecule agonists, cell-based qHTS assay (AID 1963593);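 further: CHO cells stably overexpressing human ADRB2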
Outline: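 CHO cells stably over-expressing ADRB2 were plated overnight at 37C, then dosed with compounds plus a stimulation mix containing 100uM IBMX and 25uM Ro-20-1724 for 0.5hr at room temperature. cAMP was measured by HTRF competition, 1hr.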
On the % scale 0 is the no-effect control and ±100 the full control effect.

KiSS-1 receptor (Homo sapiens), sequence (Q969F8 whole entry, looked up): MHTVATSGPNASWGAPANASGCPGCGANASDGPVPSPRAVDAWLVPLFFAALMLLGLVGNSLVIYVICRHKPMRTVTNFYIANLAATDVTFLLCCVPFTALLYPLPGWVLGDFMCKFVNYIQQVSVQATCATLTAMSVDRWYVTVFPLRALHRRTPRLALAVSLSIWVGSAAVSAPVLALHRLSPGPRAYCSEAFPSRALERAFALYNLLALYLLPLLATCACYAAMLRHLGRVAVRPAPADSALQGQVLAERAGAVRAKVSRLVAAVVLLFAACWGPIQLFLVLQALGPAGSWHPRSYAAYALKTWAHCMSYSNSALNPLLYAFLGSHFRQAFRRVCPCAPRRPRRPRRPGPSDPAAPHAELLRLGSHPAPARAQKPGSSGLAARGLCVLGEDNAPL
Gonadotropin-releasing hormone receptor (Homo sapiens), sequence (P30968 whole entry, looked up): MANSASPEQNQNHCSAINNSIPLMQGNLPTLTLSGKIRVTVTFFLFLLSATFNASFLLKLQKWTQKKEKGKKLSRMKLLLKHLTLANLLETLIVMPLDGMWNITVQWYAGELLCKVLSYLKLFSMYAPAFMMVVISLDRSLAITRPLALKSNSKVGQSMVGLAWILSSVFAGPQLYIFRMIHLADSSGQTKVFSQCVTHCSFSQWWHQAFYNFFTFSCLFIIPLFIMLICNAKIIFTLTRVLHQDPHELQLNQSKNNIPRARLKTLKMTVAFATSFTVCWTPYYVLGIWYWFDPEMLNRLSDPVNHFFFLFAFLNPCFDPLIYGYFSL
Beta-2 adrenergic receptor (Homo sapiens), sequence (P07550 whole entry, looked up): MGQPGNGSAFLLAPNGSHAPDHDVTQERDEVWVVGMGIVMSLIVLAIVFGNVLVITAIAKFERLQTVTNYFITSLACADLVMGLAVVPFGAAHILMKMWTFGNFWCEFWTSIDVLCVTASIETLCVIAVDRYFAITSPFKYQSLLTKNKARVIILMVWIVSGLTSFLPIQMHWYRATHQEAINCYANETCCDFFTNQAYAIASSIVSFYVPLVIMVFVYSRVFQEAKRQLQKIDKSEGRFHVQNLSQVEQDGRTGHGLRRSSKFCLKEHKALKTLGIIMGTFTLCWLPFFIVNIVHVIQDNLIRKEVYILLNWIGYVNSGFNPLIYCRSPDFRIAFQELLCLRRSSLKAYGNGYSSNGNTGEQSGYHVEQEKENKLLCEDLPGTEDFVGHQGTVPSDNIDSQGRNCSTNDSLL
D(2) dopamine receptor (Homo sapiens), sequence (P14416 whole entry, looked up): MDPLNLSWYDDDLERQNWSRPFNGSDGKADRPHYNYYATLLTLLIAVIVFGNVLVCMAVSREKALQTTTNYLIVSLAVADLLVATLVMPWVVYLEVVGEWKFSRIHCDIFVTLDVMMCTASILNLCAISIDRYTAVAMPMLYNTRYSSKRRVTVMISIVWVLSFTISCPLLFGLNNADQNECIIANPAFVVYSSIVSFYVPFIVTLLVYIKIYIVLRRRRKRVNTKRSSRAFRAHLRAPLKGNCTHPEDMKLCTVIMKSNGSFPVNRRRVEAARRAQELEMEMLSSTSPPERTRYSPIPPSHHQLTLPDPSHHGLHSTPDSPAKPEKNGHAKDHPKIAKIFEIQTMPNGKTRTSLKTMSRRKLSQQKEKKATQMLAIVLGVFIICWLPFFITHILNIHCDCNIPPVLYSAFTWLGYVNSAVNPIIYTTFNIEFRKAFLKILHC
Muscarinic acetylcholine receptor M1 (Homo sapiens), sequence (P11229 whole entry, looked up): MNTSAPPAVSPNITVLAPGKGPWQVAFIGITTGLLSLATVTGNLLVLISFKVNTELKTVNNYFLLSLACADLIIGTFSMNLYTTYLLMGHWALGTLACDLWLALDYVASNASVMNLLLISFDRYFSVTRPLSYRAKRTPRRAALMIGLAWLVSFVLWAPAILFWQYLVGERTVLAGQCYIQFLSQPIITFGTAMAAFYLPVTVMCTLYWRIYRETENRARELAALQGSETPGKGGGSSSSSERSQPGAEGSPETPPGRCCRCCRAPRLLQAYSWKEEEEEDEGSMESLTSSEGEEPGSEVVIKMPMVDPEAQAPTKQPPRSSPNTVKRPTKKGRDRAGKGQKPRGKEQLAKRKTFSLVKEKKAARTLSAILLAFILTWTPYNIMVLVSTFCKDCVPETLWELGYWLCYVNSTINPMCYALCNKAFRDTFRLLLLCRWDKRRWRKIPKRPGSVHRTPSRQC
5-hydroxytryptamine receptor 2A (Homo sapiens), sequence (P28223 whole entry, looked up): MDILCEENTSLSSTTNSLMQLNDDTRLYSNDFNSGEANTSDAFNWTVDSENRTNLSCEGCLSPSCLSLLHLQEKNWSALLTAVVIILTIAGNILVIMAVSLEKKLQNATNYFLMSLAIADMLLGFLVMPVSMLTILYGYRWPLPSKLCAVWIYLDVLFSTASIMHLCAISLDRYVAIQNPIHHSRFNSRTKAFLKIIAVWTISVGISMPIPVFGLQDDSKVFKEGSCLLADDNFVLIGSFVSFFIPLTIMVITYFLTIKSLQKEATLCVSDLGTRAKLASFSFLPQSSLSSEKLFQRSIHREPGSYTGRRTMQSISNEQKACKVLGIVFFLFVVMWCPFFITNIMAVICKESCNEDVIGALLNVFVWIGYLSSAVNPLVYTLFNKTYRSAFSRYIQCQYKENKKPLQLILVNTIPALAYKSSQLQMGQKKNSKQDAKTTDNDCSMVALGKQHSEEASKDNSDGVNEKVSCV

O=C1NCN(c2ccccc2)C12CCN(CCCC(c1ccc(F)cc1)c1ccc(F)cc1)CC2
inactive: Potency [2] | Potency [3] | outcome [4] | outcome [5] | Potency [6] | Potency [7] | Potency [8] | Potency [9] | Potency [10] | Potency [11] | Potency [13]
active: Potency [1] 29.8 µM | Potency [12] 23.7 µM | Potency [14] 0.0335 µM

O=C(/C=C/c1ccccc1)OCCCc1ccccc1
inactive: Potency [1] | Potency [2] | Potency [3] | outcome [4] | outcome [5] | Potency [6] | Potency [7] | Potency [8] | Potency [15] | Potency [16] | Potency [10] | Potency [17] | Potency [11] | Potency [18] | Potency [19] | Potency [12] | Potency [13]

COc1cc(OC)cc(OC)c1
inactive: Potency [1] | Potency [2] | Potency [3] | outcome [4] | outcome [5] | Potency [6] | Potency [7] | Potency [8] | Potency [15] | Potency [16] | Potency [10] | Potency [17] | Potency [11] | Potency [18] | Potency [19] | Potency [12] | Potency [20] | Potency [13] | Potency [14]

CCCCCCCCOc1ccc(C(=O)O)cc1
active: Potency [2] 60.4 µM
inactive: Potency [1] | Potency [3] | outcome [4] | outcome [5] | Potency [6] | Potency [7] | Potency [8] | Potency [9] | Potency [10] | Potency [11] | Potency [19] | Potency [12] | Potency [20] | Potency [13] | Potency [14]

CC(C)COC(=O)c1ccccc1
inactive: Potency [1] | Potency [2] | Potency [3] | outcome [4] | outcome [5] | Potency [6] | Potency [7] | Potency [8] | Potency [15] | Potency [16] | Potency [10] | Potency [17] | Potency [11] | Potency [18] | Potency [19] | Potency [13] | Potency [14]

[O]=[Bi]
inactive: activity change, negative = cytotoxicity [1] 4.16% [at 8.39 µM] | activity, positive = activation [2] 29.8% [at 8.39 µM] | activity change [3] 0.29% [at 5.22 µM, active compounds read high] | activation [4] 0.437% [at 6.97 µM] | activation [5] 0.259% [at 5.23 µM] | activation [6] -14.4% [at 5.99 µM] | activation [7] 0.191% [at 5.99 µM] | activity change, negative = cytotoxicity [8] -5.49% [at 5.99 µM] | activation [15] 6.59% [at 5.99 µM] | activity, negative = inhibition [16] 2.38% [at 5.62 µM] | activation [10] 0.438% [at 7.02 µM] | activity, negative = inhibition [17] 3.36% [at 5.58 µM] | activation [11] 0.394% [at 6.97 µM] | activation [18] -0.129% [at 8.39 µM] | activity change, negative = inhibition [19] -10.4% [at 8.39 µM] | activity change, negative = inhibition [12] 6.45% [at 8.39 µM] | activation [20] 3.98% [at 8.39 µM] | activation [13] 0.151% [at 8.39 µM] | activity change, negative = inhibition [14] -14.1% [at 8.38 µM]
